Bioassay records deposited in PubChem BioAssay by National Center for Advancing Translational Sciences (NCATS).
Giardia killer: Small Molecules that selectively kill Giardia lamblia: qHTS; Giardia lamblia trophozoite viability; activity change, % at 7.66 µM, hits read low; actives 0.15% (n = 340,000); in the data active = activity change below about -80%; inconclusive = between about -30% and that limit;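 also: parasites exposed to compound for two days anaerobically before the ATP read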
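Anaerobic 48 hrs incubation at 37 deg C of 100 trophozoites/well with test compounds; ATPLite 1-Step luminescence, 15-30 min RT, reports cellular ATP as viability.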
Nrf2 block: Nrf2 qHTS screen for inhibitors. A549 ARE-Fluc reporter, luciferase luminescence, 18-24 h. Potency, µM (doses to about 46 µM), usual class: inhibitors. actives 2.1% (n = 360,000). AID 504444, 2011; also: nearly all actives have a fitted effect of over 60% in size
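Two sequential reads on A549 ARE_Fluc cells exposed to compound for 18-24 h: a CellTiter-Fluor fluorescence read for viability, then a luciferase luminescence read for Nrf2/ARE activity.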
mIDH1 inhibitor: qHTS for Inhibitors of mutant isocitrate dehydrogenase 1 (IDH1): qHTS; Isocitrate dehydrogenase [NADP] cytoplasmic (Homo sapiens), O75874; Potency, µM (top dose mostly 76.6 µM), hits mostly inhibitors; IDH1-R132H enzyme, NADPH consumption, diaphorase/resazurin fluorescence; actives 0.093% (n = 390,000); also: nearly all actives have a fitted effect of over 65% in size
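IDH1-R132H (0.5 ug/mL dispensed) in pH 7.5 Tris buffer was preincubated 30 min with compound, then given a substrate mix of 0.016 mM NADPH and 2 mM alpha-KG for 80 min at room temperature; remaining NADPH was read by diaphorase/resazurin fluorescence.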
Nrf2 ARE act: qHTS of Nrf2 Activators | Potency, µM (doses to about 46.1 µM), usual class: activators | AID 624171, 2012 | AREc32 ARE-luciferase reporter (MCF7-derived line), luminescence, 24 h | actives 0.31% (n = 410,000); also: nearly all actives have a fitted effect of over 65% in size
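Each well held 1000 AREc32 cells, which were incubated with compound for 24 hr at 37 deg C after overnight attachment, and ARE reporter activity was quantified by firefly luciferase luminescence.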
Anesthetic bind: qHTS Assay for Identification of Novel General Anesthetics; Ferritin light chain (Equus caballus), P02791; AID 485281, 2010; Potency, µM (titrated, usually from 77.5 µM), actives largely listed as inhibitors; apoferritin/1-aminoanthracene competitive binding, fluorescence; actives 0.074% (n = 350,000); also: nearly all actives have a fitted effect of over 20% in size
Target sequence (P02791 2-175 limits assumed): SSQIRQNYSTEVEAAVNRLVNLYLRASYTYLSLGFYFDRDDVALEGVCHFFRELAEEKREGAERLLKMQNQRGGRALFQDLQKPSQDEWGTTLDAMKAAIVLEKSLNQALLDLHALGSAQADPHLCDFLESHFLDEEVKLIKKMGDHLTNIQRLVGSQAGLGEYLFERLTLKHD
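10 uM apoferritin + 50% sat. 1-AMA, PBS; cpd 10 min RT; Ex380/Em535 endpoint; normalized to free probe vs complex; 4-param Hill fit; propofol titration as pos. ctrl.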
A549 tox-1: Nrf2 qHTS screen for inhibitors: counterscreen for cytotoxicity; A549 ARE-Fluc cells, CellTiter-Fluor viability, 18-24 h; AID 504648, 2011; actives 0.16% (n = 390,000); Potency, µM (top dose mostly 46 µM), usual class: inhibitors
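A549 ARE-Fluc cells in 5% FBS OPTI-MEM, 5000 cells/well, rested 2 h then exposed to compounds in concentration-response for 18-24 h at 37 °C. Viability by CellTiter-Fluor fluorescence (Ex 405/Em 525) after 30 min; luciferase luminescence (BugLite, 15 min, RT) read afterwards.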
FLuc enzyme inh: Nrf2 qHTS screen for inhibitors: Purified Fluc Biochemical Counterscreen for Hit Validation; actives 4% (n = 1,400); AID 720522, 2013; Potency, µM (doses to about 57.5 µM), most hits filed as inhibitors; shares compounds with Nrf2 block; purified firefly luciferase, luminescence inhibition; also: nearly all actives have a fitted effect of over 65% in size
A549 tox-2: Nrf2 qHTS screen for inhibitors: A549 ARE-Fluc Cytotoxicity Counterscreen for Hit Validation | AID 720523, 2013 | A549 ARE-Fluc cells, cytotoxicity counterscreen | Potency, µM (series often up to 46.1 µM), usual class: inhibitors | actives 2% (n = 1,400) | shares compounds with Nrf2 block;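 also: cells exposed to compounds for 18 to 24 hours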
ARE-Fluc inh: Nrf2 qHTS screen for inhibitors: Nrf2 A549 ARE-Fluc Confirmation Assay for Hit Validation; shares compounds with Nrf2 block; A549 ARE-firefly luciferase reporter, luminescence; Potency, µM (doses to about 46.1 µM), usual class: inhibitors; actives 74% (n = 1,400); AID 720524, 2013; also: nearly all actives have a fitted effect of over 65% in size
A number is an active result; 0 = inactive; ? = inconclusive; - = no result shown; [ ] = remark or other dose. A selection: hits, their analogues and other compounds. The true share with any hit is near 2.3%. Unless noted, calls follow the shape of the dose curve; as a rule, active = well fitted curve in the direction sought with a large enough effect; inconclusive = small, poorly fitted or top-dose-only effect, or another doubt; inactive = no such curve, though single readings can be large; an effect the other way counts as inactive or inconclusive.

SMILES	Giardia killer	Nrf2 block	mIDH1 inhibitor	Nrf2 ARE act	Anesthetic bind	A549 tox-1	FLuc enzyme inh	A549 tox-2	ARE-Fluc inh
COCCNc1nc2c(c(=O)n(C)c(=O)n2C)n1Cc1cccc(C)c1	0	?	0	0	0	0	-	-	-
Cc1csc(CNc2ncnc3ccc(-c4ccc5c(c4)OCCO5)cc23)c1	0	0	-	0	-	0	-	-	-
CCOC(=O)CNC(=S)N(Cc1cccs1)C1CCCCC1	0	0	0	0	0	0	-	-	-
NNC(=O)c1ccc(CSc2cccc3cccnc23)cc1	0	0	0	0	0	0	-	-	-
COc1cccc(CNC(=O)[C@@H]2CCCN2)c1	-	-	-	0	-	-	-	-	-
COc1ccc(N2CCN(S(=O)(=O)c3ccc4c(c3)CC(C)N4C(C)=O)CC2)cc1 (stereo unspecified)	-	9.2µM	0	0	0	0	0	0	5.8µM
COc1cccc(-c2ncc3ccccc3c2COC(=O)N2CCCCC2)c1	0	5.8µM	0	0	-	0	0	0	?
C(=C\c1ccnc2ccccc12)/c1cc2c3c(c1)CCCN3CCC2	-	-	-	-	-	-	0	0	7.3µM
COc1ccc(-c2ccc3oc(-c4ccc(OC)cc4)c(C#CCO)c3c2)cc1	0	8.2µM	0	0	-	0	-	-	-
CCCC(=O)N1CCN(c2ccc(NC(=O)c3cc4ccccc4o3)cc2Cl)CC1	0	13µM	0	0	0	?	-	-	-
CCC(C(=O)N(C)Cc1ccccc1)n1nc(C)c2sc3ccccc3c2c1=O (stereo unspecified)	-	?	0	0	0	0	-	-	-
CC12C=CC(=O)C=C1CCC1C3CCC(O)(C(=O)CO)C3(C)CC(O)C12F (stereo unspecified)	0	0.0103µM	0	0	-	0	0	0	0.0103µM
CCOC(=O)N1CCN(C(=O)c2ccc(Cn3c(=S)[nH]c4ccc(Br)cc4c3=O)cc2)CC1	0	4.1µM	0	0	0	?	0	?	8.2µM
CC(=O)C1(O)Cc2c(O)c3c(c(O)c2C(OC2CC(N)C(O)C(C)O2)C1)C(=O)c1c(O)cccc1C3=O (stereo unspecified)	-	-	-	-	-	-	0	?	0.46µM
CC(=O)OCC(=O)C1(O)CCC2C3CCC4=CC(=O)CCC4(C)C3(Cl)C(O)CC21C (stereo unspecified)	0	1.2µM	0	0	-	0	0	0	0.52µM
COc1ccc(C2c3c(n(CCc4ccccc4)cnc3=N)Oc3ccc4ccccc4c32)cc1OC (stereo unspecified)	-	0	-	-	-	0	-	-	-
O=C(c1cc2nc(-c3ccc(F)cc3)cc(C(F)(F)F)n2n1)N1CCCCC1c1cccnc1 (stereo unspecified)	0	4.6µM	?	0	?	?	0	0	6.5µM
CC(=O)c1cccc(NC(=O)c2cccn2-c2nnc(N3CCCCC3)s2)c1	-	?	0	0	0	0	-	-	-
Cc1sc2ncnc(NC3CCN(Cc4ccccc4)CC3)c2c1C	0	4.6µM	0	0	0	?	0	0	5.8µM
N#CC1=C(SCC(=O)NC2CC2)NC(=O)C(C#N)C12CCCCC2 (stereo unspecified)	0	0	0	0	0	0[1.84 µM]	-	-	-
O=C(Nc1ccc(N2CCOCC2)cc1)c1ccc(Cl)c(S(=O)(=O)N2CCCC2)c1	0	9.2µM	0	0	-	0	0	0	7.3µM
